Source: PubChem BioAssay (Tox21)
Inconclusive results are not listed. Calls of active or inactive are those of the source. Unless noted, calls follow the shape of the dose curve; as a rule, active = well fitted curve in the direction sought with a large enough effect in the repeat runs; inconclusive = weak or mixed curves; inactive = no such curve, though single readings can be large; an effect the other way counts as inactive or inconclusive.

What was measured:
[1] = qHTS assay to test for compound auto fluorescence at 535 nm (green) in HEK293 cells (AID 720680)
[2] = qHTS assay to test for compound auto fluorescence at 460 nm (blue) in HEK293 cell free culture (AID 720681)
Procedure, shortened: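 Compounds were added to cell-free DMEM with 10% FBS and fluorescence read directly. The blue channel used 405 nm excitation and 460 nm emission, with triamterene as the reference fluorophore.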

[3] = qHTS assay to test for compound auto fluorescence at 535 nm (green) in HEK293 cell free culture (AID 720682)
Procedure, shortened: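 Cell-free medium (DMEM, 10% FBS) receives compound or DMSO by pintool. Plate read directly at Ex 485/Em 535 nm. Signal converted to fluorescein equivalency.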

[4] = qHTS assay to test for compound auto fluorescence at 590 nm (red) in HEK293 cell free culture (AID 720683)
Procedure, shortened: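 Cell-free wells of DMEM with 10% FBS received compound, and intrinsic fluorescence was read at excitation/emission 540/590 nm. Values expressed as equivalence to Rose Bengal sodium.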

[5] = qHTS assay to test for compound auto fluorescence at 590 nm (red) in HepG2 cell free culture (AID 720684)
Procedure, shortened: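 Rose Bengal sodium served as the reference for red signal. Test compounds were dispensed into serum-containing MEM (10% FBS) without cells, and plates were read at 540/590 nm.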

[6] = qHTS assay to test for compound auto fluorescence at 460 nm (blue) in HepG2 cell free culture (AID 720685)
Procedure, shortened: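 Cell-free plates of MEM plus 10% FBS received 23 nL compound or DMSO vehicle; blue-channel (405/460 nm) intensity scored against triamterene as reference fluorophore.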

[7] = qHTS assay to test for compound auto fluorescence at 460 nm (blue) in HepG2 cells (AID 720687)
Procedure, shortened: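 HepG2 cells in MEM with 10% FBS, attached overnight at 37 C, were exposed to compound or DMSO for 1 hr at 37 C, 5% CO2. Blue fluorescence was read at 405/460 nm, with triamterene as reference fluorophore.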

[8] = biological target: Glucocorticoid receptor (Homo sapiens) (UniProt P04150); experiment: qHTS assay to identify small molecule agonists of the glucocorticoid receptor (GR) signaling pathway (AID 720691; active = well fitted activation curve with a large enough effect in the signal ratio in the repeat runs, not every such curve was filed as active; the % refers to the signal ratio; also: potency is read from the fitted curve at half-maximal effect)
Procedure, shortened: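 Agonist-mode qHTS in HeLa cells stably expressing a glucocorticoid-response-element beta-lactamase reporter. Fluorescence intensity read with FRET substrate (2 h, room temperature) after 18 h compound treatment at 37 C.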

[9] = qHTS assay to identify small molecule antagonists of the glucocorticoid receptor (GR) signaling pathway - cell viability counter screen (AID 720693); also: nearly all actives have a fitted effect of over 55% in size
[10] = qHTS assay for identifying genotoxic compounds that show differential cytotoxicity against isogenic chicken DT40 cell lines with known DNA damage response pathways - wild type cell line (AID 743012); also: nearly all actives have a fitted effect of over 60% in size; also: potency is read from the fitted curve at half-maximal effect
Procedure, shortened: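 Viability by ATP luminescence (CellTiter-Glo, 30 min RT) after 40 h compound treatment at 37 C/5% CO2, using 300 parental DNA repair-proficient DT40 cells per well.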

[11] = qHTS assay for identifying genotoxic compounds that show differential cytotoxicity against isogenic chicken DT40 cell lines with known DNA damage response pathways - Rev3 mutant cell line (AID 743014); also: nearly all actives have a fitted effect of over 55% in size; also: potency is read from the fitted curve at half-maximal effect
[12] = qHTS assay for identifying genotoxic compounds that show differential cytotoxicity against isogenic chicken DT40 cell lines with known DNA damage response pathways - Rad54/Ku70 mutant cell line (AID 743015); also: nearly all actives have a fitted effect of over 60% in size; also: potency is read from the fitted curve at half-maximal effect
[13] = qHTS assay to identify small molecule antagonists of the androgen receptor (AR) signaling pathway - cell viability counter screen (AID 743033; also: nearly all actives have a fitted effect of over 45% in size)
[14] = qHTS assay to identify small molecule antagonists of the androgen receptor (AR) signaling pathway using the MDA cell line - cell viability counter screen (AID 743041; also: nearly all actives have a fitted effect of over 45% in size)
Procedure, shortened: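 Cytotoxicity counter screen: MDA-kb2 AR-luc cells, compound + R1881, 16 h, 37C, 0% CO2; CellTiter-Fluor added at 15.5 h, fluorescence read after 30 min.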

[15] = qHTS assay to test for compound auto fluorescence at 535 nm (green) in HepG2 cell free culture (AID 720686)
[16] = biological target: Androgen receptor (Homo sapiens) (UniProt P10275); experiment: qHTS assay to identify small molecule antagonists of the androgen receptor (AR) signaling pathway (AID 743035; active = well fitted inhibition curve with a large enough effect in the signal ratio in the repeat runs, not every such curve was filed as active; the % refers to the signal ratio)
Procedure, shortened: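 Antagonist mode: AR-bla HEK293 cells co-treated with test compounds and agonist R1881 for 16 h at 37C, 5% CO2. Beta-lactamase activity read as FRET fluorescence after 2 h room-temperature substrate loading.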

[17] = biological target: Androgen receptor (Homo sapiens) (UniProt P10275); experiment: qHTS assay to identify small molecule agonists of the androgen receptor (AR) signaling pathway (AID 743036; active = well fitted activation curve with a large enough effect in the signal ratio in the repeat runs, with a control signal flat, not every such curve was filed as active; the % refers to the signal ratio)
Procedure, shortened: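 AR-bla HEK293 cells, 2,000/well; 4 h preincubation 37C/5% CO2; compound (DMSO) 16 h at 37C; LiveBLAzer B/G FRET substrate 2 h RT; fluorescence intensity read-out.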

[18] = biological target: Androgen receptor (Homo sapiens) (UniProt P10275); experiment: qHTS assay to identify small molecule agonists of the androgen receptor (AR) signaling pathway using the MDA cell line (AID 743040; also: nearly all actives have a fitted effect of over 20% in size)
Procedure, shortened: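 Luciferase read-out, ONE-Glo, 30 min RT. Cells: MDA-kb2 AR-luc, MMTV promoter with AR and GR response elements. Compound exposure 16 h, 37C, 0% CO2, after 5 h pre-incubation. qHTS agonist mode.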

[19] = biological target: Androgen receptor (Homo sapiens) (UniProt P10275); experiment: qHTS assay to identify small molecule antagonists of the androgen receptor (AR) signaling pathway using the MDA cell line (AID 743042; also: nearly all actives have a fitted effect of over 55% in size)
Procedure, shortened: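 MDA-kb2 breast carcinoma cells carrying MMTV-luciferase (AR/GR responsive) were co-treated with compounds and the agonist R1881 for 16 h at 37C. Inhibition read as ONE-Glo luminescence; CellTiter-Fluor fluorescence measured in parallel for cytotoxicity.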

[20] = biological target: Glucocorticoid receptor (Homo sapiens) (UniProt P04150); experiment: qHTS assay to identify small molecule antagonists of the glucocorticoid receptor (GR) signaling pathway (AID 720692; active = well fitted inhibition curve with a large enough effect in the signal ratio in the repeat runs, not every such curve was filed as active; the % refers to the signal ratio)
Procedure, shortened: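 Inhibition of dexamethasone-driven (5 nM final) beta-lactamase expression was measured in GRE-reporter HeLa cells over 18 h at 37C. Fluorescence was read after 2 h with the B/G FRET substrate at room temperature.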
% is scaled to controls: 0 for no effect and ±100 for the full control effect.

Glucocorticoid receptor (Homo sapiens), sequence (P04150 whole entry, looked up): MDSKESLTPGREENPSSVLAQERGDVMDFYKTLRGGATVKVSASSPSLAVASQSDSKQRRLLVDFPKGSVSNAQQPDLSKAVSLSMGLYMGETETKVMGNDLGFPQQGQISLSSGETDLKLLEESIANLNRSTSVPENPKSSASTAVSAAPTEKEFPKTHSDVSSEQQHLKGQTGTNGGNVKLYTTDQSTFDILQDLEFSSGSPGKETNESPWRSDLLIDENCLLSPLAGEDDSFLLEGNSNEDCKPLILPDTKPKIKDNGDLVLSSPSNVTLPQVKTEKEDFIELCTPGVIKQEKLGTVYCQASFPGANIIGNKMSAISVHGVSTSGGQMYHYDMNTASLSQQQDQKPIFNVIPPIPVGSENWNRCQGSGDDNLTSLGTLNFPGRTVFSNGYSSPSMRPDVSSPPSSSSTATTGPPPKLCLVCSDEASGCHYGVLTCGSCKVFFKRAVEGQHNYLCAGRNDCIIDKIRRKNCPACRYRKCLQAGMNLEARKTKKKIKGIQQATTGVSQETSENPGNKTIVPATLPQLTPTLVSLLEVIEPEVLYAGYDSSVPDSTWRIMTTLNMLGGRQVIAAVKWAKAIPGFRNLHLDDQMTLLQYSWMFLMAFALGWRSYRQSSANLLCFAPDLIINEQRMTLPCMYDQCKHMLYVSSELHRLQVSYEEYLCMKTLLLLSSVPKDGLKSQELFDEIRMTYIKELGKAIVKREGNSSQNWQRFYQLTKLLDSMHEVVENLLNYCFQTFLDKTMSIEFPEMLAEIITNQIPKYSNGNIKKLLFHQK
Androgen receptor (Homo sapiens), sequence (P10275 whole entry, looked up): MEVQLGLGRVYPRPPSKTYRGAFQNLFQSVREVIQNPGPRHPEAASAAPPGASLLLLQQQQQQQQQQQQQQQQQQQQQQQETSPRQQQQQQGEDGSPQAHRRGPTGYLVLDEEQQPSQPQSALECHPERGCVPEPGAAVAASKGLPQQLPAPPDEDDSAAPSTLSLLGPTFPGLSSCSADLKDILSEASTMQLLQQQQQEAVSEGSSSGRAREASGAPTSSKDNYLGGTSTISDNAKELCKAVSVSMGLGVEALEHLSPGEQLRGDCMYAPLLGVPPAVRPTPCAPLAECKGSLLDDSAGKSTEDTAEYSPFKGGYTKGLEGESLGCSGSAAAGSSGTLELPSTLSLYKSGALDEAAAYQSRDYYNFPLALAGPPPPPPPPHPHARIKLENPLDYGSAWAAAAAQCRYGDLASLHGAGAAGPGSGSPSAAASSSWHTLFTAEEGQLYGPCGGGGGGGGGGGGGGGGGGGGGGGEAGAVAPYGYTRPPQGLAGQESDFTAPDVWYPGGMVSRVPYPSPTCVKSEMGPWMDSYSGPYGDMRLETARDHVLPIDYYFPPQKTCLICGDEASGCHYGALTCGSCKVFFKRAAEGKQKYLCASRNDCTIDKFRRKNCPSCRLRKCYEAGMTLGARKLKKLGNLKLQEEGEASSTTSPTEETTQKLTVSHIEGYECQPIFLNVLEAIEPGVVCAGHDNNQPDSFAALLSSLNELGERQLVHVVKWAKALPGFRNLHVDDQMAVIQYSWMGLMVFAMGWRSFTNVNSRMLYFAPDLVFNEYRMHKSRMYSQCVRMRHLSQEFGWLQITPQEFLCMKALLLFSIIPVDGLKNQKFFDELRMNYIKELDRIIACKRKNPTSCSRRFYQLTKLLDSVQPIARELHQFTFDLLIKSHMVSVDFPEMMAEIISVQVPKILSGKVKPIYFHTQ

Nc1ncnc(Nc2ccccc2)n1
inactive: outcome [1] | outcome [2] | outcome [3] | outcome [4] | outcome [5] | outcome [6] | outcome [7] | Potency [8] | outcome [9] | Potency [10] | Potency [11] | Potency [12] | Potency [13] | Potency [14]

O=C(O)c1cc(Br)c(O)c(Br)c1
inactive: outcome [1] | outcome [2] | outcome [3] | outcome [4] | outcome [5] | outcome [15] | outcome [7] | Potency [8] | outcome [9] | Potency [12] | Potency [13] | Potency [16] | outcome [17] | outcome [18] | Potency [14] | Potency [19]

O=C(OCc1ccccc1)C(=O)OCc1ccccc1
inactive: outcome [1] | outcome [2] | outcome [3] | outcome [4] | outcome [6] | outcome [15] | outcome [7] | Potency [8] | outcome [20] | outcome [9] | Potency [10] | Potency [11] | Potency [12] | Potency [13] | Potency [16] | outcome [17] | outcome [18] | Potency [14] | Potency [19]

OCCCCC(O)CO (centres undefined)
inactive: outcome [1] | outcome [2] | outcome [3] | outcome [4] | outcome [5] | outcome [15] | outcome [7] | Potency [8] | outcome [20] | Potency [10] | Potency [11] | Potency [12] | Potency [13] | Potency [14]

NCCN1CCOCC1
inactive: outcome [1] | outcome [2] | outcome [3] | outcome [4] | outcome [6] | outcome [15] | outcome [7] | Potency [8] | outcome [20] | outcome [9] | Potency [10] | Potency [12] | Potency [13] | Potency [14]

CCOC(=O)c1ccc(OC(=O)CCCCCN=C(N)N)cc1
inactive: fluorescence, % of fluorescein [1] -0.102% [at 18.6 µM] | fluorescence, % of fluorescent control [2] -0.0274% [at 18.6 µM] | activity change [3] -0.162% [at 18.6 µM] | fluorescence, % of fluorescent control [4] 0.226% [at 18.6 µM] | fluorescence, % of Rose Bengal [5] -0.0877% [at 18.6 µM] | fluorescence, % of fluorescein control [15] -0.0655% [at 18.6 µM] | fluorescence, % of fluorescent control [7] 0.0159% [at 18.6 µM] | Potency [12] | Potency [14]

O=C(CCN1CCN(CCO)CC1)N1c2ccccc2Sc2ccc(C(F)(F)F)cc21
active: Potency [10] 26.6 µM | Potency [11] 29.8 µM | Potency [12] 29.8 µM
inactive: outcome [1] | outcome [2] | outcome [3] | outcome [4] | outcome [5] | outcome [15] | outcome [7] | outcome [9] | Potency [13] | Potency [16] | outcome [17] | outcome [18] | Potency [14] | Potency [19]

CCOCCOCCOCC
inactive: outcome [1] | outcome [2] | outcome [3] | outcome [4] | outcome [5] | outcome [15] | outcome [7] | Potency [8] | outcome [9] | Potency [10] | Potency [11] | Potency [12] | Potency [13] | Potency [14]

CC(=O)Nc1ccc(S(=O)(=O)Nc2ccc([N+](=O)[O-])cc2)cc1
inactive: outcome [1] | outcome [2] | outcome [3] | outcome [4] | outcome [5] | outcome [7] | Potency [8] | outcome [20] | Potency [10] | Potency [11] | Potency [12] | Potency [14]

CCC(CC)CO
inactive: outcome [1] | outcome [2] | outcome [3] | outcome [4] | outcome [5] | outcome [7] | outcome [9] | Potency [10] | Potency [11] | Potency [12] | Potency [13] | Potency [16] | outcome [18] | Potency [14] | Potency [19]

CCCCOCCOC(=O)COc1nc(Cl)c(Cl)cc1Cl
inactive: outcome [1] | outcome [2] | outcome [3] | outcome [4] | outcome [5] | outcome [15] | outcome [7] | Potency [8] | outcome [9] | Potency [10] | Potency [12] | Potency [13] | Potency [14]

CC1(C)S[C@@H]2[C@H](N=CN3CCCCCC3)C(=O)N2[C@H]1C(=O)O
inactive: outcome [1] | outcome [2] | outcome [3] | outcome [4] | outcome [6] | outcome [15] | outcome [7] | outcome [20] | Potency [10] | Potency [11] | Potency [12] | Potency [13] | Potency [14]
active: Potency [8] 21.3 µM

O=C(OCC(COC(=O)c1cccnc1)(COC(=O)c1cccnc1)COC(=O)c1cccnc1)c1cccnc1
inactive: outcome [1] | outcome [2] | outcome [3] | outcome [4] | outcome [5] | outcome [15] | outcome [7] | Potency [8] | outcome [9] | Potency [10] | Potency [11] | Potency [12] | Potency [13] | Potency [16] | outcome [17] | outcome [18] | Potency [14] | Potency [19]

O=C(NCCN1CCOCC1)c1ccc(Cl)cc1
inactive: outcome [1] | outcome [2] | outcome [3] | outcome [4] | outcome [5] | outcome [15] | outcome [7] | Potency [10] | Potency [11] | Potency [12] | Potency [13] | Potency [14]

C=C(C)C(=O)OCCNC(C)(C)C
inactive: outcome [1] | outcome [2] | outcome [3] | outcome [4] | outcome [6] | outcome [15] | outcome [7] | Potency [8] | outcome [20] | outcome [9] | Potency [10] | Potency [12] | Potency [13] | Potency [14]

CCCOC(OCCC)OCCC
inactive: outcome [1] | outcome [2] | outcome [3] | outcome [4] | outcome [5] | outcome [15] | outcome [7] | Potency [8] | outcome [20] | outcome [9] | Potency [10] | Potency [11] | Potency [12] | Potency [13] | Potency [14]

C=C(C)C(=O)OCCOP(=O)(O)OCCOC(=O)C(=C)C
inactive: outcome [1] | outcome [2] | outcome [3] | outcome [4] | outcome [5] | outcome [15] | outcome [7] | Potency [8] | outcome [9] | Potency [10] | Potency [11] | Potency [12] | Potency [13] | Potency [14]
